Source: the supplement of paper PMC6555819

Legend:
Assay in all cases: PBM binding z-score (relative to random genomic background probes); higher = stronger binding; sequences stand for … in GC…GCGATTGACAGCGTAGAATGAAGG
[1] = test system: RARb homodimer (NR concentration 270 nM)
Procedure, shortened: (§1)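 Binding z-scores were set against random background probes. The data came from custom Agilent 4×180K protein-binding microarrays carrying double-stranded probes with 34-nt variable regions, incubated 1 h with ligand-free nuclear receptor dimers. Partner-specific antibodies detected binding, and scanned fluorescence was regression-normalized.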

[2] = test system: RARg:RXRa (NR concentration 270 nM, RXRa partner concentration 90 nM)
Procedure, shortened: as §1

[3] = test system: RARg homodimer (NR concentration 270 nM)
Procedure, shortened: as §1

[4] = test system: RXRa DBDmut IVT, anti-RXR (DBD mutation: RXRa K156A/R161A, NR concentration 90 nM)
Procedure, shortened: as §1

[5] = test system: RXRa homodimer (NR concentration 180 nM)
Procedure, shortened: as §1

[6] = test system: THRa:RXRa (NR concentration 90 nM, RXRa partner concentration 90 nM)
Procedure, shortened: as §1

[7] = test system: THRa homodimer (NR concentration 90 nM)
Procedure, shortened: as §1

[8] = test system: VDR homodimer (NR concentration 270 nM)
Procedure, shortened: as §1

Sequence | PBM binding z-score [1] | PBM binding z-score [2] | PBM binding z-score [3] | PBM binding z-score [4] | PBM binding z-score [5] | PBM binding z-score [6] | PBM binding z-score [7] | PBM binding z-score [8]
CAAACTAGGTCACAGAGCTCAAAGTCCGTGCGTA | 3.35 | 4.37 | 4.81 | 1.38 | 3.73 | 3.25 | 1.11 | 0.62
GCTGCTAGCTCAGGTTGGTCAGCTAACGGGTACG | -0.467 | -0.618 | -0.751 | -0.375 | -1.02 | -0.615 | -0.751 | -0.32
TTACCAAGGTGAAAGTTCGTTGATGCACGCCTTG | 1.67 | 2.35 | 1.2 | 1.14 | 2.86 | 2.41 | 0.508 | 2.05
CAAACTAGGTCACGAAAGGCCAAAGTCGAATGAC | 4.29 | 5.29 | 5.81 | 2.01 | 3.94 | 4.33 | 1.52 | 1
CAAACTCGGTCAAGAGGTCAAAGTCCGCTTCCCG | 5.17 | 7.26 | 6.13 | 2.01 | 6.42 | 3.9 | 1.61 | 3.72
TCTTGTAGATCAGCAGGATAAGAAAGCTGGCCAA | -0.798 | -0.461 | -0.47 | 0.379 | -0.273 | -0.557 | -0.84 | -0.775
ATATGTAGGTTAAGGTTCATTCAGGTTGGTTCGC | 2.18 | 2.48 | 1.47 | 3.2 | 3.38 | 2.49 | 1.4 | 6.72
ATATGTAGGTTAAGAGTCATTCAGGTTGGTTCGC | 1.26 | 1.23 | 1.13 | 0.882 | 1.53 | 1.24 | 0.283 | 1.24
AGTCAAAGTTCACTAGGTAACGTCAGATTCAGCT | 3.86 | 5.2 | 5.98 | 4.32 | 4.31 | 1.96 | 0.43 | 3.7
GCTTGTAGATCAAGGTTAAGACAGACTAAGCTAA | 0.562 | 0.461 | 0.497 | -0.0408 | 0.989 | 1.27 | -0.0509 | 0.0668
TCTGCTAGTTCAACGATGGTCAGCTAATCTGCTA | 0.82 | 0.768 | 1.03 | 1.32 | 0.188 | 0.928 | -1.34 | 0.129
CAAACTACGTCAAGGTCAAAGTCGGTTTGTGCCA | 4.2 | 4.46 | 4.3 | 2.66 | 4.77 | 3.96 | 3.63 | 4.35
TCATATAGGTAAATGCGAGGTGAAAGTCCGATCT | 1.05 | 0.929 | 0.538 | 1.89 | 1.18 | 2.78 | 1.54 | 0.605
CCTAGTTGGTGAGGAGGTCACACACCGGATATGA | 3.83 | 4.09 | 3.23 | 0.474 | 3.91 | 3.34 | 2.03 | 2.53
TCATATAGGTGATACAGGTGAAAGTCGGCATCTA | 1.08 | 0.874 | 0.742 | 1.16 | 1.34 | 0.983 | 0.0719 | 0.258
TCATATAGCTAAAGGTGAAAGTCGAACGATATGA | 1.14 | 1.43 | 0.944 | 0.443 | 1.84 | 1.18 | -0.427 | -0.396
ATATGTAAGTTACATCCGGGTCATTCAGGCTATG | 2.56 | 1.71 | 1.21 | 1.07 | 2.15 | 3.43 | 2.33 | 3.16

Sequence | PBM binding z-score [1] | PBM binding z-score [2] | PBM binding z-score [3] | PBM binding z-score [4] | PBM binding z-score [5] | PBM binding z-score [6] | PBM binding z-score [7] | PBM binding z-score [8]
TGAATGAGGTAAAAGATCAGGGAACGTGGCGTCG | -0.605 | 0.328 | 0.294 | -0.708 | 0.851 | 1.3 | -0.2 | -0.398
CCGACTGGGGCATAAGGTTACCATAAGCCAGCCC | 1.69 | 1.62 | 1.17 | -0.574 | 1.13 | 2.01 | 1.13 | -0.0146
GAAACGAGGGCAAAGTTGATAGCATCTGTCGACG | 1.33 | 2.11 | 1.58 | 2.66 | 2.3 | 1.57 | -0.284 | 1.13
ACTATTAGTTGAGACGAGGGCAACTGATAGGTTG | 1.19 | 0.865 | 0.97 | 0.568 | 0.797 | 2.41 | 0.298 | 0.702
CTTACTGGGCCATCAGGTCATTGATATCAACGTT | 2.78 | 2.32 | 2.54 | 0.956 | 1.33 | 3.24 | 3.08 | 1.94
AGAATGAGGTTAGACGTAGATCAGGGAAGAAAGT | 0.932 | 0.987 | 0.859 | 0.209 | 1.17 | 1.55 | 0.554 | 0.591
ATATGTAGGTTACATCCGTGTCATTCAGGCTATG | 1.2 | 1.59 | 1.21 | 1.02 | 1.08 | 1.4 | 0.344 | 0.511
AGAATGAGGTTACCAAAGATCAGGTAAACGCTTG | 0.973 | 2.09 | 1.47 | 0.793 | 2.75 | 2.98 | 1.22 | 0.168
AGTCAAAGTTCAGCTAGGTAACGTAAGATATGCT | 3.28 | 4.23 | 5.17 | 3.2 | 2.96 | 2.46 | 0.0376 | 2.26
CCGACTGGGGCAGAAAGGTGACCATACCATCCGG | 1.8 | 0.634 | 0.776 | -0.975 | 0.533 | 0.282 | -0.472 | -0.595
TCTATTAGTTGAATGGCAACCGACGAGTCCGTTT | 0.038 | 0.299 | 0.139 | 1.73 | 0.383 | -0.116 | 0.299 | 1.28
GCTAGCAGGCCATTTGGGTCACGCAATGACGGGC | 2.27 | 1.79 | 1.75 | -0.208 | 1.68 | 2.54 | 1.19 | 0.28
CCTTACGGGTGAAGGTTATAGCACGGGTGGTACG | 0.868 | 0.873 | 0.868 | -1.61 | 1.23 | 0.509 | 0.0246 | -0.283
CGAACTAGGGCAGAACAGGACAGTGAAGGATGAT | 0.707 | 0.486 | 0.757 | 0.0235 | -0.0297 | 1.58 | -0.495 | -0.0975
CATACAGGGTCAGCTAGGCCGGAGTAGGGACGGC | 3 | 4.28 | 4.35 | 1.18 | 3.93 | 2.78 | 0.818 | 0.84
AGAATGAGGATATACGTAGATCAGGGAAGAAAGT | -0.46 | 0.0404 | 0.424 | -0.474 | -0.0531 | 0.415 | -0.039 | -0.0995
TCGAGTAAGTTAGTCGGGGCATTCAGCCAACATA | -0.375 | -0.647 | -0.674 | 0.38 | -0.255 | 0.0972 | -0.58 | -0.125
